# Measurements published in the supplement of paper PMC8728848.
# The sample as a whole holds a higher share of the strongest signals than the screen did.
# B1: PVL (Psathyrella velutina), Q309D1_9AGAR (protein)
# chain: MSVVVISQALPVPTRIPGVADLVGFGNGGVYIIRNSLLIQVVKVINNFGYDAGGWRVEKHVRLLADTTGDNQPDVVGFGENGVWISTNNGNNTFVDPPKMVLANFAYAAGGWRVEKHIRFMADLRKTGRADIVGFGDGGIYISRNNGGGQFAPAQLALNNFGYAQGWRLDRHLRFLADVTGDGLLDVVGFGENQVYIARNSGNGTFQPAQAVVNNFCIGAGGWTISAHPRVVADLTGDRKADILGFGVAGVYTSLNNGNGTFGAVNLVLKDFGVNSGWRVEKHVRCVSSLTNKKVGDIIGFGDAGVYVALNNGNGTFGPVKRVIDNFGYNQGWRVDKHPRFVVDLTGDGCADIVGFGENSVWACMNKGDGTFGPIMKLIDDMTVSKGWTLQKTVRYAANLYL
# Experiments:
# Experiment in all cases: glycan array binding signal (z-score within array); higher = stronger binding
# Settings in all cases: glycan notation: IUPAC condensed, linker removed
# [1] = molecular target: Fuc(a1-2)Gal(b1-3)GlcNAc
# Summary of the method: (§1)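 From the Consortium for Functional Glycomics database, 3228 arrays were curated, keeping only those whose protein sequence was available. Binding is given as a within-array Z-score averaged across arrays sharing a protein sequence and across linkers. Negative Z-scores can be read as non-binding.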
# [2] = molecular target: Fuc(a1-2)Gal(b1-3)GlcNAc(b1-2)Man(a1-3)[Fuc(a1-2)Gal(b1-3)GlcNAc(b1-2)Man(a1-6)]Man(b1-4)GlcNAc(b1-4)[Fuc(a1-6)]GlcNAc
# Summary of the method: as §1
# [3] = molecular target: Fuc(a1-2)Gal(b1-4)GlcNAc(b1-2)Man
# Summary of the method: as §1
# [4] = molecular target: Fuc(a1-2)Gal(b1-4)[Fuc(a1-3)]GlcNAc
# Summary of the method: as §1
# [5] = molecular target: Fuc(a1-2)[Gal(a1-3)]Gal(b1-4)GlcNAc(b1-2)Man
# Summary of the method: as §1
# [6] = molecular target: Fuc(a1-2)[GalNAc(a1-4)]Gal(b1-4)GlcNAc
# Summary of the method: as §1
# [7] = molecular target: Gal(a1-3)Gal(b1-4)[Fuc(a1-3)]GlcNAc
# Summary of the method: as §1
# [8] = molecular target: Gal(b1-3)GlcNAc(b1-2)[Gal(b1-3)GlcNAc(b1-6)]Man(a1-6)[Gal(b1-3)GlcNAc(b1-2)Man(a1-3)]Man(b1-4)GlcNAc(b1-4)GlcNAc
# Summary of the method: as §1
# [9] = molecular target: Gal(b1-3)GlcNAc(b1-3)Gal(b1-4)Glc
# Summary of the method: as §1
# [10] = molecular target: Gal(b1-3)GlcNAc(b1-3)GalNAc
# Summary of the method: as §1
# [11] = molecular target: Gal(b1-3)GlcNAc(b1-6)GalNAc
# Summary of the method: as §1
# [12] = molecular target: Gal(b1-3)[Neu5Ac(b2-6)]GalNAc
# Summary of the method: as §1
# [13] = molecular target: Gal(b1-4)GlcNAc(b1-2)Man(a1-3)[Gal(b1-4)GlcNAc(b1-2)Man(a1-6)]Man(b1-4)GlcNAc(b1-4)GlcNAc
# Summary of the method: as §1
# [14] = molecular target: Gal(b1-4)GlcNAc(b1-2)Man(a1-3)[Gal(b1-4)GlcNAc(b1-2)Man(a1-6)]Man(b1-4)GlcNAc(b1-4)[Fuc(a1-6)]GlcNAc
# Summary of the method: as §1
# [15] = molecular target: Gal(b1-4)GlcNAc(b1-2)Man(a1-3)[GlcNAc(b1-2)Man(a1-6)]Man(b1-4)GlcNAc(b1-4)GlcNAc
# Summary of the method: as §1
# [16] = molecular target: Gal(b1-4)GlcNAc(b1-2)Man(a1-3)[GlcNAc(b1-4)][Gal(b1-4)GlcNAc(b1-2)Man(a1-6)]Man(b1-4)GlcNAc(b1-4)GlcNAc
# Summary of the method: as §1
# [17] = molecular target: Gal(b1-4)GlcNAc(b1-2)Man(a1-6)[GlcNAc(b1-2)Man(a1-3)]Man(b1-4)GlcNAc(b1-4)GlcNAc
# Summary of the method: as §1
# [18] = molecular target: Gal(b1-4)GlcNAc(b1-3)Gal(b1-4)GlcNAc(b1-3)Gal(b1-4)GlcNAc(b1-3)Gal(b1-4)GlcNAc(b1-2)Man(a1-3)[Gal(b1-4)GlcNAc(b1-3)Gal(b1-4)GlcNAc(b1-3)Gal(b1-4)GlcNAc(b1-3)Gal(b1-4)GlcNAc(b1-2)Man(a1-6)]Man(b1-4)GlcNAc(b1-4)GlcNAc
# Summary of the method: as §1
# [19] = molecular target: Gal(b1-6)Gal
# Summary of the method: as §1
# [20] = molecular target: Gal3S(b1-4)[Fuc(a1-3)]GlcNAc6S
# Summary of the method: as §1
# [21] = molecular target: GalNAc(b1-3)Gal
# Summary of the method: as §1
# [22] = molecular target: GalNAc3S(b1-4)GlcNAc3S
# Summary of the method: as §1
# [23] = molecular target: GlcNAc(a1-4)Gal(b1-4)GlcNAc(b1-3)Gal(b1-4)GlcNAc(b1-3)Gal(b1-4)GlcNAc
# Summary of the method: as §1
# [24] = molecular target: GlcNAc(b1-2)Man(a1-3)[GlcNAc(b1-2)Man(a1-6)]Man(b1-4)GlcNAc(b1-4)[Fuc(a1-6)]GlcNAc
# Summary of the method: as §1
binder,measurement,setting,value
B1,glycan array binding signal (z-score),[1],-0.372
same,glycan array binding signal (z-score),[2],-0.362
same,glycan array binding signal (z-score),[3],-0.366
same,glycan array binding signal (z-score),[4],-0.367
same,glycan array binding signal (z-score),[5],-0.372
same,glycan array binding signal (z-score),[6],-0.335
same,glycan array binding signal (z-score),[7],-0.368
same,glycan array binding signal (z-score),[8],-0.349
same,glycan array binding signal (z-score),[9],-0.359
same,glycan array binding signal (z-score),[10],-0.36
same,glycan array binding signal (z-score),[11],-0.364
same,glycan array binding signal (z-score),[12],-0.366
same,glycan array binding signal (z-score),[13],-0.369
same,glycan array binding signal (z-score),[14],-0.555
same,glycan array binding signal (z-score),[15],0.543
same,glycan array binding signal (z-score),[16],-0.369
same,glycan array binding signal (z-score),[17],0.45
same,glycan array binding signal (z-score),[18],0.956
same,glycan array binding signal (z-score),[19],-0.37
same,glycan array binding signal (z-score),[20],-0.344
same,glycan array binding signal (z-score),[21],-0.243
same,glycan array binding signal (z-score),[22],-0.369
same,glycan array binding signal (z-score),[23],4.19
same,glycan array binding signal (z-score),[24],0.519
